Experimental data taken from PMC4336329 (PLoS ONE, 2015).
The campaign covered roughly 310,000 compounds. About 14,000 (4.5%) showed an effect of 50% or more. Effects have a minus sign here. This excerpt belongs to a sample that is enriched for strong results.

target: human ether-à-go-go-related gene (hERG) potassium channel (human, UniProt Q12809); test: primary screen, population patch clamp on CHO cells stably expressing hERG; higher = less effect of the substance
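Also: peak tail current of the secondary pulse compared with the same well before compound.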

Sequence of human ether-à-go-go-related gene (hERG) potassium channel (Q12809 whole entry, looked up): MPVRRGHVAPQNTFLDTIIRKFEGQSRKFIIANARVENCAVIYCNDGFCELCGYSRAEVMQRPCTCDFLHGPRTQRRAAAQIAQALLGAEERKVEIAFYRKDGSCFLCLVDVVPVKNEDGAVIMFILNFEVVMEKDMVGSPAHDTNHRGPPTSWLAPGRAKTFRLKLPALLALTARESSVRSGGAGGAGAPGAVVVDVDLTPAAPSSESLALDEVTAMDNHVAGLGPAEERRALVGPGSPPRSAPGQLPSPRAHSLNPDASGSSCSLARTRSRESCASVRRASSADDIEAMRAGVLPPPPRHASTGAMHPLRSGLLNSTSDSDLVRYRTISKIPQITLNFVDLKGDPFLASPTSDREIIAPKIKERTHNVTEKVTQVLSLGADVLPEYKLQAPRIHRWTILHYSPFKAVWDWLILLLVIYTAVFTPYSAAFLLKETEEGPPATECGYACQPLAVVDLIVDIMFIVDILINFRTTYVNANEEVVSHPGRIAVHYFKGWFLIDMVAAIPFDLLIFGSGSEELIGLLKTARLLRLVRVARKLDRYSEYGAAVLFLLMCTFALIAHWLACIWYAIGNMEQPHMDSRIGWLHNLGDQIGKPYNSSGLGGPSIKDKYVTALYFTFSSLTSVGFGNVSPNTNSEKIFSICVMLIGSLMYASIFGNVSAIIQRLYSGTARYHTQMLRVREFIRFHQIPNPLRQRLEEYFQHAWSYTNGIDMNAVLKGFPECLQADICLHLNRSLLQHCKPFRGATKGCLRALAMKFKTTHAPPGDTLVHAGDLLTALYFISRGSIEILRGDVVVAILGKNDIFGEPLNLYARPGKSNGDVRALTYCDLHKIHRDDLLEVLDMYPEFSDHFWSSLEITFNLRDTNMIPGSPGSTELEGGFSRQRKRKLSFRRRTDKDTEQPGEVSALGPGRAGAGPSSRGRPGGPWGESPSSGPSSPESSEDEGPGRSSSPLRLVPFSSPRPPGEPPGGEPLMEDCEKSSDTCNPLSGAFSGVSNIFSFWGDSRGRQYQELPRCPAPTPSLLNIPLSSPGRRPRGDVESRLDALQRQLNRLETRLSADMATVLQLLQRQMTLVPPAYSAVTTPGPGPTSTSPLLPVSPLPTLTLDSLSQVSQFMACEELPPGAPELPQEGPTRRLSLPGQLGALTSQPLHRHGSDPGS

| Compound | hERG current change (%, negative = inhibition) at 10uM |
| --- | --- |
| O=C(Nc1ccc2c(c1)OCO2)c1ccc(CO)cc1 | 4.24% |
| CN(Cc1ccccn1)C(=O)C1CCC(=O)N(Cc2cccc(F)c2)C1 (centres unmarked) | 6.47% |
| CC(=O)c1ccc(N2CCN(C(=O)C3CCCN3S(=O)(=O)c3cccc4nsnc34)CC2)cc1 (centres unmarked) | -1.72% |
| CCCOc1ccc(C(=O)Nc2ccc3c(c2)OCO3)cc1 | 16.1% |
| Cc1ccc(CNC(=O)C2CCCN(c3cnccn3)C2)cc1 (centres unmarked) | -40% |
| O=C(COc1cccc2c1CCN(Cc1ccc(Br)cc1)C2=O)N1CCOCC1 | -58.4% |
| CCOc1cc(/C=N/NC(=O)c2nn(C)cc2Br)ccc1OCc1ccccc1 | 5.59% |
| Nn1cnnc1SCC(=O)Nc1ccc(C2CCCCC2)cc1 | 12.5% |
| Cn1cc(S(=O)(=O)N2CCOCC2)cc1C(=O)Nc1ccc(Cl)cc1 | -51% |
| O=C1C=C(c2ccc3c(c2)OCO3)C[C@@H](c2ccc(Cl)cc2)C1 | 5.86% |
| Cc1noc(NS(=O)(=O)c2ccc(NC(=O)c3ccc(N(C)C)cc3)cc2)c1C | 12.2% |
| O=C(O)C(=O)O.O=S(=O)(c1ccc(F)cc1)N1CCN(CC(O)COc2ccccc2F)CC1 (centres unmarked) | -14.5% |
| CN(Cc1ccc(OC(F)F)cc1)Cc1nc2c(Br)cc(Br)cc2c(=O)[nH]1 | -5.29% |
| CC(=O)OC1COC(n2c(O)c(N=NC(N)=S)c3ccccc32)C(OC(C)=O)C1OC(C)=O (centres unmarked) | 15.8% |
| COc1ccc(N2C3=[N+](CC2(C)O)c2ccccc2CC3)cc1.[Br-] (centres unmarked) | -44.3% |
| COC(=O)COc1ccc(/C=C2\SC(=O)N(CC(=O)Nc3ccccc3F)C2=O)cc1 | 14% |
| O=C(NCCN1CCOCC1)c1cc2sccc2n1Cc1ccc(Cl)cc1 | -59.9% |
| COc1ccc(N2CCN(S(=O)(=O)c3cc4c5c(c3)C(C)C(=O)N5CCC4)CC2)cc1 (centres unmarked) | 3.36% |
| COc1ccc(Nc2ccc(Nc3ccc(OC)cc3)nn2)cc1 | 18.6% |
| Cc1cc(N2CCCCC2)nc2ccc(NC(=O)c3ccc(Br)o3)cc12 | -52.9% |
| COC(=O)c1cc(S(=O)(=O)N2CCN(c3ccccc3)CC2)c[nH]1 | 7.6% |

| Compound | hERG current change (%, negative = inhibition) at 10uM |
| --- | --- |
| COc1cccc(OC)c1OCCOCCN1CCN(C)CC1 | 20.8% |
| O=C(CCN1CCOCC1)N1CCCC(Nc2ccc(F)cc2)C1 (centres unmarked) | 13.7% |
| O=C(CCSc1nc(-c2ccco2)cc(C(F)(F)F)n1)NCc1ccccn1 | -22.5% |
| CCCCn1c(CCNC(=O)CCC)nc2ccccc21 | -7.83% |
| O=C(/C=C/c1ccc(Cl)cc1)NCCCN1CCOCC1 | -71% |
| COc1ccc(N2CC(NC(=O)N3CCN(C(=O)c4ccco4)CC3)CC2=O)cc1OC (centres unmarked) | 5.5% |
| N#Cc1cnn2c(-c3cccc([N+](=O)[O-])c3)ccnc12 | -52.7% |
| Cn1c(CNC(=O)c2ccccc2F)nnc1SCC(=O)N1CCN(c2ccccc2)CC1 | -8.2% |
| CCCn1ncc(CN2CCC(C(=O)Nc3cccc(-c4cccc(F)c4)c3)CC2)c1C | -71.7% |
| Cc1ccc(CONC(=O)c2ccc(OC(F)F)cc2)cc1 | -30.9% |
| CC/C(O)=C1\C(=O)CCCC1=NCCc1c(C)[nH]c2ccc(C)cc12 | -14% |
| F[B-](F)(F)F.OCC[NH+]=c1cc(-c2ccccc2)oc2ccc(Cl)cc12 | -71.3% |
| COc1ccc(CCNCc2ccc(SC)cc2)cc1 | -73.2% |
| O=C(NNc1ccccn1)c1ccccc1CC[N+](=O)[O-] | 13.3% |
| O=C(Cc1cccs1)Nc1ccc(S(=O)(=O)N2CCCC2)cc1 | 10.6% |
| CCOc1ccc(C(=O)Nc2nnc(S(=O)(=O)N(C)Cc3ccco3)s2)cc1 | 9.14% |
| Cn1c(NC(=O)C2c3ccccc3Oc3ccccc32)cc(=O)n(C)c1=O | -3.72% |
| Cc1cccn2c(=O)c3cc(C#N)c(=NC(=O)c4cccnc4)n(CC4CCCO4)c3nc12 (centres unmarked) | -51.1% |
| CCOC(=O)c1ccc(NC(=S)NCCCN2CCCCC2)cc1 | -42% |
| COc1ccc(S(=O)(=O)Cc2ccc(C(=O)NCCCN(C)c3ccccc3)o2)cc1 | -59.4% |
| [2H]c1c([2H])c([2H])c(-c2nc(N3CCCCCC3)sc2C(=O)c2ccccc2)c([2H])c1[2H] | -2.19% |

| Compound | hERG current change (%, negative = inhibition) at 10uM |
| --- | --- |
| CCOc1ccc(NC(=O)c2sc3nc(C)nc(N4CCOCC4)c3c2C)cc1 | -50.7% |
| COc1ccc(-n2c(CNc3ccc(C)cc3)nnc2SCC(=O)Nc2nc(-c3ccccc3)cs2)cc1 | -23.1% |
| Cn1ccnc1SCC(=O)N(C1CCCCC1)C1CCCCC1 | 3.29% |
| Cc1noc(C)c1CCC(=O)NC1CCCN(Cc2ccc(Cl)cc2)C1 (centres unmarked) | -24% |
| COC(=O)c1ccc(Oc2cc(C)nc(-n3nc(C)cc3C)n2)cc1 | -22.4% |
| Cc1ccc(C(=O)N/C(=C\c2ccc(-c3ccc(Br)cc3)o2)C(=O)NCCCN(C)C)cc1 | -80.3% |
| COc1ccc(-c2cc(C(=O)N3CCCCCC3)no2)cc1OC | 7.06% |
| CC(C)[C@H](NC(=O)c1ccc(F)cc1)C(=O)N(C)Cc1cccs1 | -13.8% |
| Cn1cnc(S(=O)(=O)N2CCN(c3ccccc3)CC2)c1 | 17.3% |
| CC1CCc2sc(C(=O)NC3CCCCC3)cc2C1 (centres unmarked) | -5.4% |
| COc1ccc(OC2C(=O)N(Cc3ccc4c(c3)OCO4)C2c2sccc2C)cc1 (centres unmarked) | -5.31% |
| COc1ccc(S(=O)(=O)NCC(c2ccc3c(c2)OCO3)N2CCOCC2)cc1 (centres unmarked) | -6.41% |
| Cc1ccc(C2=NS(=O)(=O)N(C)C(C(=O)NCc3ccccc3)=C2)cc1 | -0.52% |
| O=C(CSc1nc2ccccc2s1)NCC1CCCO1 (centres unmarked) | 7.82% |
| O=[N+]([O-])c1ccc(C2=Nn3cnnc3SC2)cc1 | -62.2% |
| Nc1nc(N)nc(-c2cc(O)ccc2O)n1 | 10.3% |
| O=C(c1cccs1)N1CCN(Cc2ccccc2)CC1 | -12.2% |
| CCC(=NCCCN(CC)CC)c1c(O)n(C2CCCCC2)c(=O)[nH]c1=O | -52.9% |
| O=C(O)CN1CCN(c2ncc(C(F)(F)F)cc2Cl)CC1 | 11.6% |
| O=C(CCc1nnc(-c2ccc3c(c2)OCO3)o1)N1CCC(c2ccc(F)cc2)C1 (centres unmarked) | -56% |
| COc1cc(OC)nc(Oc2ccccc2C(=O)Oc2ccc(C)cc2)n1 | -25.1% |

| Compound | hERG current change (%, negative = inhibition) at 10uM |
| --- | --- |
| COc1ccccc1C1C=C(c2ccc(Cl)cc2)Nc2nc(N3C(=O)CCC3=O)nn21 (centres unmarked) | -32.8% |
| CC(C)[C@H](NC(N)=O)C(=O)NCCc1ccc(Cl)cc1Cl | -27% |
| C/C(=N\NC(=O)CN1CCN(Cc2ccc(C)cc2)CC1)c1ccncc1 | -74.8% |
| C=CCNC(=S)N1CCC(Cc2ccccc2)CC1 | -25.9% |
| CN(C)CCCNc1oc(-c2ccccc2Cl)nc1S(=O)(=O)c1ccccc1 | -43.3% |
| COc1ccc(N2CCN(Cc3nc4c(c(=O)n(C)c(=O)n4C)n3CCc3ccccc3)CC2)cc1 | 13.5% |
| CCc1ccc(-c2cc(C)no2)cc1S(=O)(=O)N1CCN(c2ccccc2)CC1 | 3.41% |
| CC1Cc2cc(S(=O)(=O)NCCc3ccccc3)ccc2N1C(=O)C1CC1 (centres unmarked) | 13.7% |
| CC(C)(C)c1ccc(-n2ncc3c2CCCC3NC(=O)c2csnn2)cc1 (centres unmarked) | 1.88% |
| COc1ccc(NC(=O)NCCCN2CCc3ccccc3C2)cc1 | -69.2% |
| CCOC(=O)C1(c2ccccc2)CCN(CCC(C#N)(c2ccccc2)c2ccccc2)CC1.Cl | -25% |
| CC(OC(=O)c1snc(C(=O)NC2CCCCC2)c1N)C(=O)NC1CCCCC1 (centres unmarked) | -3.99% |
| CC(=O)NS(=O)(=O)c1ccc(NC(=O)COc2ccc(C(=O)c3ccccc3)cc2)cc1 | 15.8% |
| O=C1c2ccccc2C(=O)N1CC(O)COc1ccc(Br)cc1 (centres unmarked) | -1.51% |
| COCCCNC(=O)C1CCN(c2ccc(N3CCOCC3)nn2)CC1 | 10.1% |
| CCC(Sc1nc2n[nH]c(C)c2c(=N)n1-c1cc(Cl)ccc1C)C(=O)N1CCOCC1 (centres unmarked) | -0.58% |
| COc1ccc(-n2c(-c3ccc(Cl)cc3)c[n+]3c2CCCCC3)cc1.[Br-] | -29.8% |
| CC(C)CCNC(=O)c1cc([N+](=O)[O-])ccc1N1CCOCC1 | -17.1% |
| COc1ccc2c(c1)C(c1cccs1)=NNC(c1cccnc1)=N2 | 10.4% |
| CN(CC1CCCN(CCc2ccc(F)cc2)C1)C(=O)CCC(N)=O (centres unmarked) | -23.9% |
